Reference: PubChem BioAssay AID1578 (Sanford-Burnham Center for Chemical Genomics, 2009)
The campaign covered roughly 290,000 compounds. About 3,000 (1%) were called active. For the sample, actives were picked, then their nearest neighbours and some compounds at random. Unmarked numbers belong to inactive results. Rule as the data show it: active = inhibition mostly above about 36% (no sharp cut-off); inactive = mostly below about 34%.

Assay: inhibition of NOD1-driven NF-kB reporter – cell-based, luminescence, uHTS, primary screen (AID 1578);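 also: HEK-293T reporter cells stimulated with the NOD1 agonist gamma-tri-DAP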
Conditions: NOD1-driven NF-kB luciferase reporter cells, at 4 µM, hits give high values

| Compound | inhibition |
| --- | --- |
| CCN(CC)CCNC(=O)c1cn(CC)c2ccc(S(=O)(=O)N(C)C)cc2c1=O | -4.5% |
| CCCCCNC(=O)c1c[nH]c2ccc(S(=O)(=O)N3CCC4(CC3)OCCO4)cc2c1=O | -39.2% |
| COc1ccc(C(=O)NCCCc2nc3ccccc3n2Cc2cc(C)ccc2C)cc1OC | -28.5% |
| CCOc1ccc(S(=O)(=O)N(CC)CC(=O)N2CCOCC2)cc1C | -22.7% |
| CC(NC(=O)Cn1nc(C(=O)O)c2ccccc2c1=O)C12CC3CC(CC(C3)C1)C2 (stereo not drawn) | -19.8% |
| Cc1cccnc1CN1CCN(C(=O)CCc2nnc(CCc3ccccc3)o2)CC1 | -55.3% |
| O=C(Nc1cccc([N+](=O)[O-])c1)Nc1cccc([N+](=O)[O-])c1 | -8.2% |
| CCc1ccccc1NC(=S)NCCSc1ccc(Cl)cc1 | -3.7% |
| Cc1ccc(OCCSCc2nnc(NC(=O)Nc3cccc(Cl)c3)s2)cc1 | 13.6% |
| Cc1c(N)cc[n+](CC(=O)c2ccccc2)c1C | -3.9% |
| CCNC(=O)Nc1cc2nc(C)n(Cc3ccc(Br)cc3)c2nc1C | 24.1% |
| O=C(C1=NNCC1c1ccccc1)C1CO1 (stereo not drawn) | -5.4% |
| COc1ccc(OC)c(NC(=O)Cc2c(C(=O)O)n(C)c3ccccc23)c1 | -25.2% |
| CCn1c2ccccc2c2cc(/C=N/NC(=O)c3ccccc3)ccc21 | 41.4% |
| Cc1cnc(NC(=O)c2nn(C)cc2[N+](=O)[O-])s1 | 24.8% |
| COc1ccccc1N1CCN(C(=O)CSc2nc3ccccc3nc2N2CCCCC2)CC1 | 8.8% |
| Nc1ccccc1Nc1cc(-c2ccccc2)[nH]n1 | 48.4% (active) |
| c1ccc(C2=NN(c3ccccc3)C(c3ccco3)C2)cc1 (stereo not drawn) | 54.1% (active) |
| CCN(CC)S(=O)(=O)c1cccc(NC(=O)c2cncc(Br)c2)c1 | -54.6% |
| COc1ccc(CC(=O)NC2CCN(Cc3nnnn3C(C)(C)C)CC2)cc1OC | -12.7% |
| COc1ccc2oc(C(=O)NC(C)(C)C)c(C)c2c1 | -42.6% |
| N#Cc1c(Nc2ccccc2)sc(C(=O)c2ccccc2)c1N | 0.9% |
| Brc1cccc(CN2CCCCCC2)c1 | -23% |
| CC(=O)c1cc2c(cc1NC(=O)CN1CCCCCCC1)OCO2 | -24.2% |
| COc1ccc(Nc2cc(NCCCO)c([N+](=O)[O-])c3nonc23)cc1 | 4.8% |

| Compound | inhibition |
| --- | --- |
| O=C(CCl)N(c1ccccc1)C1CCS(=O)(=O)C1 (stereo not drawn) | 93.2% (active) |
| O=C1COc2ccc(S(=O)(=O)NCc3ccccc3)cc2N1 | -13.7% |
| CC(=O)N1c2ccccc2C2(C)C(C1(C)C)C2(Cl)Cl (stereo not drawn) | 60.4% (active) |
| Cc1ccc(NC(=S)N(Cc2ccc(Br)cc2)Cc2ccc(C(=O)O)cc2)cc1C | -22.8% |
| CCOc1ccc(N2C(=O)CC(NCCNc3ccc(C(=O)c4cccs4)cc3)C2=O)cc1 (stereo not drawn) | -13.5% |
| CC1(C)CC(=O)/C(=C(\O)CCCN2C(=O)c3ccccc3C2=O)C(=NCCO)C1 | -17.2% |
| c1ccc(C2NCCn3cccc32)cc1 (stereo not drawn) | -14.6% |
| O=C(Cn1c(O)c(/C=C2\C=Nc3ccccc32)sc1=O)N1CCOCC1 | 12.6% |
| Cc1cc(C)n2nc(C(=O)Nc3c(C)nn(Cc4ccc(F)cc4)c3C)cc2n1 | -36.9% |
| Nc1cccc2nc3ccccc3cc12 | -65% |
| O=C(CN1CCCCC1)NNC(=O)c1cccc(Br)c1 | 5.1% |
| CCOc1ccc(OCC)c(NC(=O)CN2CCN(c3cccc(C)c3)C(C)C2)c1 (stereo not drawn) | 29.9% |
| c1ccc(-c2nc(-c3ccccn3)no2)cc1 | 54.3% (active) |
| CCOC(=O)N1CCN(C(=O)c2ccc(Cn3c(=S)[nH]c4cc(C(=O)OC)ccc4c3=O)cc2)CC1 | -11% |
| O=S(=O)(c1ccc(S(=O)(=O)n2cnc3ccccc32)cc1)N1CCCCCC1 | 8.9% |
| CCOC(=O)C(CCc1nnc(N)s1)C(=O)OCC | -16.9% |
| Cc1ccc(-c2cc3nc(-c4ccc(Br)cc4)cc(N)n3n2)cc1 | -9.8% |
| O=C(NCc1ccccc1)C1CCCN(S(=O)(=O)c2ccc(-n3cnnn3)cc2)C1 (stereo not drawn) | 34.5% |
| N=c1c2c(n(Cc3ccc(Br)cc3)c3c1CCC3)CCCC2 | 39% |
| CCOc1cc(Cl)c(NC(=O)CC)cc1OCC | -18.6% |
| O=C(CCc1nnc(CCCCc2ccccc2)o1)NCCn1cccn1 | -24.1% |
| COc1ccc(OCc2cc(C(=O)N3CCCCCCC3)no2)c(Cl)c1 | -23.7% |
| O=C(Cc1cccs1)Nc1nc2c(ccc3ccccc32)s1 | 35.8% (active) |
| CCOC(=O)CSc1ccc(-c2nc3cc(C)c(C)cc3[nH]2)cn1 | -40.2% |
| Cc1ccc(N=Cc2sc(O)c3ccccc23)cc1 | -36.5% |

| Compound | inhibition |
| --- | --- |
| Cc1cc(C(=O)CC#N)c(C)n1-c1c(C)n(C)n(-c2ccccc2)c1=O | -19.8% |
| Cc1sc2nc[nH]c(=S)c2c1-c1ccccc1 | 99.2% (active) |
| CC1=NN(c2nc(-c3ccc(Cl)cc3)cs2)C(=O)C1 | 46.6% |
| CC1=NN(Cc2ccccc2)C(=O)C1C(c1ccncc1)C(C#N)C#N (stereo not drawn) | 5.2% |
| O=C(N/N=C(\CC(=O)c1cccs1)C(F)(F)F)c1ccncc1 | -3.7% |
| COc1ccc2c(c1)c1ccc3c(c1n2C)C(=O)C=CC3=O | 0.4% |
| N#C/C(=C\c1ccc([N+](=O)[O-])o1)c1nc2ccccc2[nH]1 | 96.8% (active) |
| COc1ccc(OCC(=O)NCCCn2ccnc2)cc1 | 9.1% |
| O=C(NCc1ccccc1)c1c(Cl)nc(Cl)c(Cl)c1Cl | 54.5% (active) |
| O=C(N/N=C/c1cccc2nccnc12)c1ccccc1O | 6% |
| CNC(=S)N(CCc1c(C)[nH]c2ccc(Cl)cc12)Cc1cccnc1 | 46.2% (active) |
| Cc1nnsc1S(=O)(=O)c1ccccc1 | -10.8% |
| O=C(CN1CCOCC1)N/N=C/c1ccc(-c2cccc(Cl)c2Cl)o1 | -9.3% |
| c1coc(CNc2nc(-c3ccncc3)cs2)c1 | -35.7% |
| O=C(c1ccccc1)N1CCN2C(=O)c3ccccc3C12c1ccc(Cl)cc1 (stereo not drawn) | -44.9% |
| Cc1ccc(Nc2nc(N)nc(CSc3nccn3C)n2)c(C)c1 | -29.9% |
| COC(CN(C(=O)CCl)C(C(=O)NC1CCCCC1)c1ccc(C)cc1)OC (stereo not drawn) | 68.9% |
| Fc1ccccc1/C=N/Nc1nc2ccccc2o1 | -1.1% |
| CN(Cc1ccccc1F)c1nc(-c2cccnc2)nc2ccccc12 | 25.5% |
| COc1cc(C(=O)OCC(=O)Nc2cc(C)on2)ccc1OCc1ccccc1Cl | -69.5% |
| CCC(=O)NCCc1nc2cc(NC(=O)COc3ccccc3)ccc2n1C | -21.6% |
| CCCCCC1CC(=O)N(Cc2ccc(Cl)cc2)C(=O)N1 (stereo not drawn) | 7.7% |
| O=C1N(c2ccccc2)C[C@@H]2C[C@@H](c3cc4ccccc4o3)N3CCC[C@@]123 | 98% (active) |
| CC(=O)N1[C@H](Cc2ccccc2)C=C[C@]1(C)C(=O)NCCc1c[nH]c2ccccc12 | -15.7% |
| c1ccc(-c2ccc(-c3nc(-c4ccncc4)no3)cc2)cc1 | 28.9% |

| Compound | inhibition |
| --- | --- |
| O=C(Nc1sc2c(c1C(=O)O)CCC2)c1ccccc1Cl | 17.5% |
| Brc1ccc(OCc2ccccc2)c(CNCc2ccncc2)c1 | 44.1% |
| O=[N+]([O-])c1cc(Cl)c2cccnc2c1O | -7.9% |
| CCOC(=O)c1ccccc1NC(=O)CSc1ccc(-c2cccnc2)nn1 | 59.2% (active) |
| O=C(O)c1c2c(nc3ccccc13)/C(=C/c1ccc(O)cc1)CCC2 | -23.9% |
| Cc1ccc(S(=O)(=O)NC(C)C(=O)Nc2ccc3c(c2)OCO3)cc1 (stereo not drawn) | -7.4% |
| CCN1/C(=C2\SC(=S)N(Cc3ccccc3)C2=O)Sc2ccccc21 | 4.6% |
| CCOC(=O)CSc1nc(-c2ccccc2)nc2ccc(F)cc12 | -21.7% |
| COc1ccc(CN2CCN(C(=O)CCC(=O)Nc3nnc(C4CCCCC4)s3)CC2)cc1F | 26.9% |
| Oc1cccc(/C=N\Nc2nncc(-c3ccccc3)n2)c1 | -8.4% |
| CCN(CC)CCCNC(=O)C1c2ccccc2C(=O)N(CCOC)C1c1ccc(F)cc1 (stereo not drawn) | -40.8% |
| CN(C)c1ccc(/C=C/c2ccc3c4ccccc4ccc3[n+]2-c2ccccc2)cc1 | 71.6% (active) |
| COc1cc(CN2CCNC(=O)C2CC(=O)N(C)CCCN2CCOCC2)cc(OC)c1 (stereo not drawn) | -24.5% |
| COCCc1nnc(NC(=O)C23CC4CC(CC(C4)C2)C3)s1 | -34.2% |
| CCc1cccc(NC(=O)c2sc3nc4n(c(=O)c3c2C)CCC4)c1 | -29.9% |
| Cc1nc2c3cc(Cl)ccc3n(CCN3CCCCC3)c2s1 | -5.1% |
| Cc1cc(C)c2c(N)c(C(=O)Nc3ncc(C)s3)sc2n1 | 92.5% (active) |
| Cc1ccccc1C(=O)N1CCN(C(c2ccccc2)c2ccccc2)CC1 | -1.2% |
| COc1cc(S(=O)(=O)NCc2ccccc2)ccc1Br | -7.9% |
| Cc1ccc(-c2onc3ccc(Cl)cc23)cc1 | -3.6% |
| COc1ccc(C(=O)N/N=C/c2ccc(OC)c(COc3ccc(F)cc3)c2)cc1 | 56.6% (active) |
| O=C(CN1C(=O)CCSc2ccc(S(=O)(=O)N3CCCC3)cc21)Nc1ccccc1Cl | -4.7% |
| Cc1nnc2sc(-c3ccc(-c4ccc(Cl)c(C(F)(F)F)c4)o3)nn12 | -9.3% |
